“And” between values parts separate entries of the source, which are not always exact repeats. Identical values can stand only once. Inconclusive results are not listed. The source made the active and inactive calls. Unless noted, calls follow the shape of the dose curve; as a rule, active = well fitted curve in the direction sought with a large enough effect; inconclusive = small, poorly fitted or top-dose-only effect, or another doubt; inactive = no such curve, though single readings can be large; an effect the other way counts as inactive or inconclusive. Some results are limits rather than exact numbers.

We go through seven molecules from PubChem BioAssay (NCATS).

A short description of experiment [1]: Cell Viability - Hek293 (AID 427;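 active = compounds whose dose-response curve shows a full or clear partial loss of cell viability, called from curve shape rather than a numeric limit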;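 also: potency is read from the fitted curve at half-maximal effect; cells exposed to compound for 40 hours at 37 °C before reading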). The settings on record: qHTS. The essentials:
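HEK293 cells in complete medium were exposed to compound for 40 hr at 37 °C, then cellular ATP was read by CellTiter-Glo luminescence. Data were normalized to DMSO (basal) and 100 uM tamoxifen (100% inhibition), and AC50 came from Hill fits.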
A general note: Quantitative high-throughput screening tests each substance at several concentrations.

Experiment [2] is described as follows: Cell Viability - N2a (AID 540).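 Also: plate controls were DMSO alone for no effect and tamoxifen control for full effect; nearly all actives have a fitted effect of over 45% in size.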 The settings on record: N2a mouse neuroblastoma cell viability; activity change, negative = cytotoxicity: at 92.2 µM (top of the series). The essentials:
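Cytotoxicity was scored as loss of cellular ATP in N2a cells, a mouse neuroblastoma line. Compounds are applied in a qHTS concentration series for 40 hr at 37 °C.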

Experiment [3] is described as follows: Cell Viability - H-4-II-E (AID 543). Also: % is scaled to controls: 0 for no effect and ±100 for the full control effect; nearly all actives have a fitted effect of over 35% in size. The conditions noted are these: H-4-II-E rat hepatoma viability; series mostly up to 92.2 µM. The essentials:
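Cells seeded at 1500 per well and rested 5 hr; compounds added; 40 hr incubation at 37 °C; CellTiter-Glo added, 20 min at room temperature; luminescence read. Hill-equation fits gave AC50.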

The nature of experiment [4]: Cell Viability - SH-SY5Y (AID 544).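 Also: 0% = DMSO alone and -100% = 100 µM tamoxifen; nearly all actives have a fitted effect of over 55% in size.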 The settings on record: SH-SY5Y neuroblastoma cell viability; viability change, negative = cytotoxic: at 92.2 µM (top of the series). The essentials:
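Cells were plated at 1500 per well and allowed 5 hr at 37 °C. Compounds were added across a concentration range and incubated 40 hr at 37 °C. CellTiter-Glo was added for 20 min at room temperature before luminescence reading.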

Experiment [5] is described as follows: Cell Viability - Renal Proximal Tubule (AID 545).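 Also: 0% = DMSO only and -100% = 100 µM tamoxifen; nearly all actives have a fitted effect of over 40% in size.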 The settings on record: renal proximal tubule cells viability, primary cells of rat origin; activity change, negative = cytotoxicity: at 91.7 µM (top of the series). In short, it runs like this:
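Luminescent ATP signal (CellTiter-Glo) served as the viability read-out after 40 hr compound exposure of freshly isolated rat proximal tubule cells at 37 °C. Concentration-dependent ATP loss was fitted with the Hill equation to give AC50.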

A short description of experiment [6]: MultiTox-Fluor Cytotoxicity Assay - LYMP1-002 - Dead Cells (AID 960).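 Also: cells exposed to compound for 16 h at 37 °C; 0% = DMSO and 100% = tetraoctylammonium bromide; nearly all actives have a fitted effect of over 60% in size.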 The conditions noted are these: LYMP1-002 lymphoblastoid cells, dead-cell protease fluorescence; series mostly up to 46.1 µM. In short, it runs like this:
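Cells were plated, rested 5 hr, then treated with compound dilution series for 16 hr at 37 C. After adding substrate reagent and 60 min at room temperature, dead-cell protease fluorescence gave concentration-response curves fitted by the Hill equation.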

Experiment [7] can be described thus: Cell Viability - LYMP2-004 (AID 966).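 Also: plate controls were DMSO only for no effect and tetraoctylammonium bromide control for full effect; nearly all actives have a fitted effect of over 65% in size.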 The settings on record: LYMP2-004 lymphoblastoid cell viability, qHTS; series mostly up to 92.2 µM. In short, it runs like this:
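qHTS cytotoxicity: human lymphoblastoid line, 24 hr compound treatment, 37 C, complete medium. Viability read as cellular ATP via luciferase luminescence; tetraoctylammonium bromide served as positive control.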

The nature of experiment [8]: Cell Viability - LYMP2-005 (AID 967).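 Also: cells exposed to compound for 24 h at 37 °C; plate controls were DMSO only for no effect and 92 µM tetraoctylammonium bromide control for full effect.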 The settings on record: LYMP2-005 lymphoblastoid cell viability; series mostly up to 92.2 µM. In short, it runs like this:
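Acute cytotoxicity is scored as a concentration-dependent drop in intracellular ATP in human lymphoblastoid LYMP2-005 cells after 24 h compound treatment. ATP is quantified by luciferase luminescence, and AC50 is derived by Hill-equation modelling.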

Experiment [9] is described as follows: Cell Viability - LYMP2-009 (AID 968).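 Also: cells exposed to compound for 24 h at 37 °C; 0% = DMSO alone and the full-kill end = tetraoctylammonium bromide at 92 µM; nearly all actives have a fitted effect of over 55% in size.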 The conditions noted are these: LYMP2-009 lymphoblastoid cell viability; series mostly up to 92.2 µM.
Experiment [10] is described as follows: Cell Viability - LYMP2-015 (AID 971).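 Also: 0% = DMSO only and full effect = 92 µM tetraoctylammonium bromide; nearly all actives have a fitted effect of over 55% in size.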 The settings on record: LYMP2-015 lymphoblastoid cell viability; series mostly up to 92.2 µM. In short, it runs like this: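 Cells are seeded at 2500 per well and incubated 5 hr at 37 C. Compounds are added across a concentration series for 24 hr at 37 C. CellTiter-Glo is added, and luminescence is read after 30 min at room temperature.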

Experiment [11] can be described thus: Cell Viability - LYMP2-017 (AID 972).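 Also: cells exposed to compound for 24 hours at 37 °C; % is scaled to controls: 0 for no effect and ±100 for the full control effect; nearly all actives have a fitted effect of over 55% in size.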 The conditions noted are these: LYMP2-017 lymphoblastoid cell viability; series mostly up to 92.2 µM. In short, it runs like this: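 Cytotoxicity is scored as a concentration-dependent drop in cellular ATP in a human lymphoblastoid line after 24 hr treatment at 37 C. Values are AC50s from Hill-equation modelling.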
The nature of experiment [12]: Cell Viability - LYMP2-006 (AID 978).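 Also: cells exposed to compound for 24 hours; % is scaled to controls: 0 for no effect and ±100 for the full control effect; nearly all actives have a fitted effect of over 60% in size.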 The settings on record: LYMP2-006 lymphoblastoid cell viability, qHTS; series mostly up to 92.2 µM. In short, it runs like this: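 Cells are seeded at 2500 per well and rested 5 hr at 37 C. Compounds are added across a concentration series for 24 hr at 37 C, after which ATP is quantified by luciferase luminescence.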
The nature of experiment [13]: Cell Viability - LYMP2-010 (AID 981). The conditions noted are these: LYMP2-010 lymphoblastoid cell viability, qHTS; series mostly up to 92.2 µM. The essentials: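 Steps: seed 2500 LYMP2-010 cells per well; incubate 5 hr at 37 C; add compound; incubate 24 hr at 37 C; add CellTiter-Glo, wait 30 min at room temperature; read luminescence. Concentration-response fitted to Hill equation for AC50.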

Experiment [14] in a line: qHTS assay for small molecule agonists of retinoid X receptor alpha signaling (AID 588544; calls by dose curve). The settings on record: HEK293T RXRa-UAS-bla, beta-lactamase reporter, 18 h; 530 nm emission.
For experiment [15], the target named is Retinoic acid receptor RXR-alpha (Homo sapiens) (UniProt P19793). Described as above. The conditions noted are these: HEK293T RXRa-UAS-bla, beta-lactamase reporter, 18 h; series mostly up to 76.7 µM.
Retinoic acid receptor RXR-alpha (Homo sapiens), sequence (P19793 whole entry, looked up): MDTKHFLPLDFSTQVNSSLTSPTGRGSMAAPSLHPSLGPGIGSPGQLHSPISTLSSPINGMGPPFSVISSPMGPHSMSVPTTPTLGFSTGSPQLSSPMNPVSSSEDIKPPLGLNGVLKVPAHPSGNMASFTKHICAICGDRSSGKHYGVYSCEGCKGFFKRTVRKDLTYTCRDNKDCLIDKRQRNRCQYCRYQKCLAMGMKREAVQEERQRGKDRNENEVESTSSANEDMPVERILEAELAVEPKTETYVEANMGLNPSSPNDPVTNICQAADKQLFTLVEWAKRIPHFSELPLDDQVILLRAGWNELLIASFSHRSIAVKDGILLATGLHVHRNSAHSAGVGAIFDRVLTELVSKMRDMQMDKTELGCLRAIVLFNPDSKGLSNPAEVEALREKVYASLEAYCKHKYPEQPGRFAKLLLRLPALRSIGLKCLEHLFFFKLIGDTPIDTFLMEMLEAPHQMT
Experiment [16] concerns the target Thyroid hormone receptor beta (Homo sapiens) (UniProt P10828). Kind of experiment: qHTS assay for small molecule agonists of thyroid hormone receptor beta signaling (AID 588545; calls by dose curve;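 also: 0% = DMSO only and 100% = 10 nM T3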). The conditions noted are these: TR-UAS-bla GripTite HEK 293, beta-lactamase ratio, agonist mode, 18 h; series mostly up to 76.7 µM. In short, it runs like this: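 Beta-lactamase reporter activity under TR response element control is measured in HEK 293 cells after 18 hrs compound exposure. Signal is ratiometric CCF4 fluorescence, 460/530 nm.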

A short description of experiment [17]: qHTS assay for small molecule disruptors of the mitochondrial membrane potential - 1 hr assay (AID 651754; calls by dose curve; also: nearly all actives have a fitted effect of over 35% in size; also: potency is read from the fitted curve at half-maximal effect). The conditions noted are these: series mostly up to 92.2 µM. The essentials:
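Loss of mitochondrial potential shifts the cationic dye from red mitochondrial aggregates to green cytoplasmic monomers. Cells (HepG2) are treated with compound for 1 hr before a 30 min dye incubation at 37C.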

The nature of experiment [18]: qHTS assay for small molecule disruptors of the mitochondrial membrane potential - 5 hr assay (AID 651755; calls by dose curve; also: nearly all actives have a fitted effect of over 40% in size; also: potency is read from the fitted curve at half-maximal effect). The conditions noted are these: JC-1-type ratio dye; series mostly up to 92.2 µM. The essentials: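 Seed HepG2 overnight, add compound, incubate 5 hr at 37C and 5% CO2, stain 30 min with Mito-MPS, then measure monomer (490/535 nm) and aggregate (540/590 nm) fluorescence.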

The nature of experiment [19]: qHTS assay for small molecule agonists of the antioxidant response element (ARE) signaling pathway measured by Nrf2-dependant transcriptional activity (AID 720636; active = well fitted curve in the direction sought with a large enough effect in the repeat runs; an effect the other way counts as inactive or inconclusive;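 also: HepG2 cells with an ARE-driven luciferase reporter; % of control where 0% means no effect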). The conditions noted are these: ARE-luc HepG2, Nrf2 luciferase reporter, 16 h; series mostly up to 92.4 µM. The essentials:
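Nrf2-dependent transcription is measured in ARE-luc HepG2 cells: compound is applied for 16 hr at 37 C after a 6 hr attachment period, and luciferase activity is quantified by luminescence using ONE-Glo.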

Experiment [20] concerns the target Nuclear receptor subfamily 1 group I member 2 (Rattus norvegicus) (UniProt Q9R1A7). Kind of experiment: qHTS assay for small molecule activators of the rat pregnane X receptor (rPXR) signaling pathway (AID 651751; call rule not given here; also: 0% is about no effect). The conditions noted are these: rPXR reporter cells, luciferase (One-Glo), 24 h.

Thyroid hormone receptor beta (Homo sapiens), sequence (P10828 whole entry, looked up): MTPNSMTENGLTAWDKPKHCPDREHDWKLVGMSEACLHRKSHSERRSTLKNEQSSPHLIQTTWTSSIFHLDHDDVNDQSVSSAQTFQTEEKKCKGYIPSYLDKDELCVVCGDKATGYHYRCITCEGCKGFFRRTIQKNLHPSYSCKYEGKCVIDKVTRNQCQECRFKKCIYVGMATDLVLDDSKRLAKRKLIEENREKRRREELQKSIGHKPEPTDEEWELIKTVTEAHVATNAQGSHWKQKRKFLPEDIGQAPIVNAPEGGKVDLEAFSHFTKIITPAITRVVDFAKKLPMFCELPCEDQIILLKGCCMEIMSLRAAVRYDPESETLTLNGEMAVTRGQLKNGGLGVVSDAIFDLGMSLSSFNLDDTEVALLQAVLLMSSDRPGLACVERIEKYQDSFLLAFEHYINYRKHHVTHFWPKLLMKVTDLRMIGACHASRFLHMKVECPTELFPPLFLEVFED
Nuclear receptor subfamily 1 group I member 2 (Rattus norvegicus), sequence (Q9R1A7 whole entry, looked up): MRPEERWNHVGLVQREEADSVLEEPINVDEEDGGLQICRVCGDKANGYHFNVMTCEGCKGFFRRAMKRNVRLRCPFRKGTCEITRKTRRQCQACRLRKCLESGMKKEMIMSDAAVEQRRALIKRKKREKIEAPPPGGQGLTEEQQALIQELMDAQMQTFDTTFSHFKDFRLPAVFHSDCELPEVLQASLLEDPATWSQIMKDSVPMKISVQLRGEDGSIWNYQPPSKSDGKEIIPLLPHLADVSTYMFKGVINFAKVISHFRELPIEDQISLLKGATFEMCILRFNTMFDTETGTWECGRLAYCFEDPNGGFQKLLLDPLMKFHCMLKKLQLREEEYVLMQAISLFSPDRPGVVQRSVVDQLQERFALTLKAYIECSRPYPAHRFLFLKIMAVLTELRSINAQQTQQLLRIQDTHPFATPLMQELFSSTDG

Take `c1ccc(COCc2ccccc2)cc1`: in experiment [1], the Potency was > 92 µM (inactive). Also, in [2], the activity change, negative = cytotoxicity is -4.56% (inactive). Moreover, the Potency entry in [3], in experiment [4], in experiment [5], in experiment [6], in experiment [7] and in experiment [8] was “inactive” in each case. Besides, the Potency result in [9], in experiment [10], in [11], in [12], in experiment [13] and in experiment [15] was “inactive” throughout. The Potency result in [16], in [17], in experiment [18] and in experiment [19] was “inactive” throughout. For the same molecule, the max response was -5.39% in [14] and 4.39% (inactive) in [20].

Take `O=[N+]([O-])c1ccc(F)cc1F`: the Potency in experiment [1] was > 92 µM (inactive). In [2], the activity change, negative = cytotoxicity was -8.79% (inactive). Moreover, the Potency entry in experiment [3], in experiment [4], in experiment [5], in experiment [6], in [7] and in experiment [8] was “inactive” each time. In addition, the Potency result in experiment [9], in experiment [10], in [11], in experiment [12], in experiment [15] and in experiment [16] was “inactive” throughout. Moreover, the Potency result in experiment [17], in [18] and in experiment [19] was “inactive” throughout. Further, the max response is 0.464% in experiment [14] and 0.993% (inactive) in [20].

With `OCC(CO)(CBr)CBr`, the Potency in [1] is > 92 µM (inactive). The activity change, negative = cytotoxicity in experiment [2] was -2.21% (inactive). Also, the Potency entry in [3], in [4], in [5], in [6], in experiment [7] and in experiment [8] was “inactive” each time. Besides, the Potency result in experiment [9], in [10], in experiment [11], in [12], in experiment [13] and in [15] was “inactive” each time. The Potency result in experiment [16], in experiment [17], in experiment [18] and in [19] was “inactive” in each case. Moreover, the max response in [14] was 0.243% and -1.22%; in experiment [20], 4.89% (inactive) and 3.86% (inactive).

Regarding `O=[N+]([O-])c1cccc(I)c1`, the Potency in experiment [1] was > 92 µM (inactive). The activity change, negative = cytotoxicity in experiment [2] is -10.4% (inactive). The Potency entry in [3], in experiment [4], in experiment [5], in experiment [6], in experiment [7] and in experiment [8] was “inactive” in each case. For the same molecule, the Potency entry in experiment [9], in [10], in experiment [11], in experiment [12], in experiment [13] and in experiment [15] was “inactive” each time. In addition, the Potency entry in experiment [16], in [17], in [18] and in experiment [19] was “inactive” throughout. Also, the max response is -0.727% in experiment [14] and -1.98% (inactive) in experiment [20].

As for `c1ccncc1`, the Potency in [1] is > 92 µM (inactive). For the same molecule, the activity change, negative = cytotoxicity in [2] is -3.08% (inactive). The Potency entry in experiment [3], in experiment [4], in experiment [5], in experiment [6], in experiment [7] and in [8] was “inactive” in each case. The Potency entry in [9], in [10], in experiment [11], in experiment [12], in experiment [13] and in experiment [15] was “inactive” each time. The Potency result in experiment [16], in experiment [17], in [18] and in experiment [19] was “inactive” each time. Besides, the max response was 1.38% in [14] and 3.74% (inactive) in experiment [20].

Turning to `COc1ccc(C(=O)Nc2ccccc2)cc1[N+](=O)[O-]`, the Potency is > 92 µM (inactive) in [1], 33.5 µM (active) in [17] and 37.6 µM (active) in experiment [18]. The activity change, negative = cytotoxicity in experiment [2] is -4% (inactive). Besides, the Potency entry in [3], in experiment [5], in experiment [7], in experiment [8], in experiment [9] and in experiment [10] was “inactive” in each case. Moreover, the Potency entry in experiment [12], in [13] and in [16] was “inactive” in each case.

Turning to `CCCCCCc1ccc(-c2ccc(C#N)cc2)cc1`, in experiment [1], the Potency is > 92 µM (inactive). In addition, the activity change, negative = cytotoxicity in experiment [2] was -10.7% (inactive). The Potency result in experiment [3], in experiment [4], in [5], in experiment [6], in experiment [7] and in experiment [8] was “inactive” throughout. Besides, the Potency entry in experiment [9], in [10], in [11], in experiment [12], in experiment [13] and in [15] was “inactive” in each case. The Potency result in [16], in experiment [17], in experiment [18] and in experiment [19] was “inactive” each time. The max response in [14] is -25.6%; in experiment [20], -10.6% (inactive).
